Reference: PubChem BioAssay (EPA / NIEHS)
“And” between values parts separate entries of the source, which are not always exact repeats. Equal entries are not always repeated. Records with an inconclusive call do not appear. More than one record can exist for a structure, and the calls need not agree. The source made the active and inactive calls. Rule for the calls, unless noted: active = hit-call score of the fitted dose curve at least 0.9, where 1 is the maximum; inconclusive = response in the unintended direction; inactive = score below 0.9.

How the values were obtained:
[1] = read-out: Transforming Growth Factor (TGFA), TGFA (gene 7039); assay: LTEA_HepaRG_TGFA: Life Technologies and Expression Analysis (LTEA) Assay for Transforming Growth Factor (TGFA) using HepaRG (AID 2283532; active = hit-call score of the fitted dose curve at least 0.9, where 1 is the maximum; inactive = score below 0.9); conditions: mRNA level, 48 h; actives raise or lower the signal
Outline: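 Differentiated human HepaRG cells, plated 48 h then switched to serum-free induction medium, were exposed in duplicate for 48 h to 8-point half-log series from 100 uM in 0.5% DMSO. TGFA mRNA measured by qRT-PCR, normalized to ACTB/GAPDH/POLR2A, bidirectional fit versus DMSO.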

[2] = read-out: Transforming Growth Factor (TGFB1), TGFB1 (gene 7040); assay: LTEA_HepaRG_TGFB1: Life Technologies and Expression Analysis (LTEA) Assay for Transforming Growth Factor (TGFB1) Transporter using HepaRG (AID 2283533; active = hit-call score of the fitted dose curve at least 0.9, where 1 is the maximum; inactive = score below 0.9); conditions: mRNA level, 48 h; actives raise or lower the signal
Outline: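 TGFB1 transcript measured by qRT-PCR with normalisation to three housekeeping genes (ACTB, GAPDH, POLR2A); human HepaRG line treated in duplicate for 48 hr with an 8-point series topping at 100 uM, 0.5% DMSO vehicle, bidirectionally fitted.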

TIMP1, TIMP1 (gene 7076) = assay: LTEA_HepaRG_TIMP1: Life Technologies and Expression Analysis (LTEA) Assay for TIMP1 using HepaRG (AID 2283534; active = hit-call score of the fitted dose curve at least 0.9, where 1 is the maximum; inactive = score below 0.9); conditions: mRNA level, 48 h; actives raise or lower the signal
Outline: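 Bidirectional change in TIMP1 transcript versus 0.5% DMSO, measured by TaqMan qRT-PCR with three housekeeping genes for normalization. HepaRG human liver cells dosed 48 h in duplicate, top concentration 100 uM with half-log dilutions.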

[3] = read-out: Tumor necrosis factor receptor 1 (TNFRSF1A), TNFRSF1A (gene 7132); assay: LTEA_HepaRG_TNFRSF1A: Life Technologies and Expression Analysis (LTEA) Assay for Tumor necrosis factor receptor 1 (TNFRSF1A) using HepaRG (AID 2283535; active = hit-call score of the fitted dose curve at least 0.9, where 1 is the maximum; inactive = score below 0.9); conditions: mRNA level, 48 h; actives raise or lower the signal
Outline: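 mRNA measured by qRT-PCR (TaqMan, Fluidigm arrays) against ACTB/GAPDH/POLR2A housekeepers after 48 h chemical exposure of HepaRG cells. Top concentration 100 uM, half-log 8-point series, duplicates; vehicle 0.5% DMSO, both fit directions.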

[4] = read-out: Thyroid Hormone Responsive (THRSP), THRSP (gene 7069); assay: LTEA_HepaRG_THRSP: Life Technologies and Expression Analysis (LTEA) Assay for Thyroid Hormone Responsive (THRSP) using HepaRG (AID 2283536; active = hit-call score of the fitted dose curve at least 0.9, where 1 is the maximum; inactive = score below 0.9); conditions: mRNA level, 48 h; actives raise or lower the signal
Outline: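 Differentiated human HepaRG cells were exposed in duplicate for 48 h in serum-free induction medium to eight concentrations (top 100 uM, half-log steps, 0.5% DMSO). Expression was quantified by TaqMan qRT-PCR, normalized to ACTB, GAPDH and POLR2A, with bidirectional fitting against DMSO.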

[5] = read-out: Cellular tumor antigen p53 (Homo sapiens) (UniProt P04637); assay: LTEA_HepaRG_TP53: Life Technologies and Expression Analysis (LTEA) Assay for Tumor Protein P53 (TP53) using HepaRG (AID 2283537; active = hit-call score of the fitted dose curve at least 0.9, where 1 is the maximum; inactive = score below 0.9); conditions: mRNA level, 48 h; actives raise or lower the signal
Outline: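 TP53 transcript measured by qRT-PCR, normalized to three housekeeping genes, after 48 h treatment of human HepaRG cultures with chemicals from 100 uM downward in half-log steps (0.5% DMSO vehicle, serum-free induction medium). Up- or down-regulation fitted against DMSO.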

[6] = read-out: UDP glucuronosyltransferase (UGT1A1), UGT1A1 (gene 54658); assay: LTEA_HepaRG_UGT1A1: Life Technologies and Expression Analysis (LTEA) Assay for UDP glucuronosyltransferase (UGT1A1) using HepaRG (AID 2283538; active = hit-call score of the fitted dose curve at least 0.9, where 1 is the maximum; inactive = score below 0.9); conditions: mRNA level, 48 h; actives raise or lower the signal
Outline: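 Human liver HepaRG cultures receive test chemical for 48 h, up to 100 uM in 0.5% DMSO, with phenobarbital induction controls. UGT1A1 mRNA is measured by qRT-PCR and normalized to ACTB, GAPDH and POLR2A.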

[7] = read-out: UDP glucuronosyltransferase (UGT1A6), UGT1A6 (gene 54578); assay: LTEA_HepaRG_UGT1A6: Life Technologies and Expression Analysis (LTEA) Assay for UDP glucuronosyltransferase (UGT1A6) using HepaRG (AID 2283539; active = hit-call score of the fitted dose curve at least 0.9, where 1 is the maximum; inactive = score below 0.9); conditions: mRNA level, 48 h; actives raise or lower the signal
Outline: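 Expression was quantified by TaqMan qRT-PCR on Fluidigm arrays with ACTB/GAPDH/POLR2A normalization and bidirectional fitting against 0.5% DMSO. HepaRG cells (~100,000/well) were treated in duplicate for 48 h at eight half-log concentrations up to 100 uM in serum-free induction medium.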

[8] = read-out: X-box binding protein 1 (XBP1), XBP1 (gene 7494); assay: LTEA_HepaRG_XBP1: Life Technologies and Expression Analysis (LTEA) Assay for X-box binding protein 1 (XBP1) using HepaRG (AID 2283540; active = hit-call score of the fitted dose curve at least 0.9, where 1 is the maximum; inactive = score below 0.9); conditions: mRNA level, 48 h; actives raise or lower the signal
Outline: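 XBP1 transcript by qRT-PCR (housekeeping-normalized: ACTB, GAPDH, POLR2A) after 48 h chemical treatment of HepaRG cells, 8-point half-log series topping at 100 uM, vehicle 0.5% DMSO. Gain and loss of signal fitted relative to DMSO.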

[9] = LTEA_HepaRG_LDH_cytotoxicity: Cytotoxicity Assessment in the Life Technologies and Expression Analysis (LTEA) Assay (AID 2283563);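 for AC50: LDH activity released into spent culture medium as a marker of cell death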
Outline: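 LDH release into culture medium read after 48 h chemical treatment of HepaRG cells. Duplicate wells, eight-point half-log series topping at 100 uM, 0.5% DMSO vehicle and baseline.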

[10] = ATG_XTT_Cytotoxicity: Cytotoxicity Assessment in the Attagene TRANS-FACTORIAL HepG2 Assay (AID 2283584);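 for AC50: cells exposed to compound for 24 h before reading; active means loss of viability signal versus DMSO baseline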
Outline: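 Viability endpoint from XTT after 24 h chemical exposure of reporter-transfected human HepG2 liver cells; signal loss fitted relative to DMSO negative control.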

[11] = TOX21_p53_BLA_p2_viability: Viability Assessment in the Tox21 HCT-116 p53 Agonism Beta-lactamase Assay, Phase 2 (AID 2283591);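 note: compound exposure lasted 16 h at 37 °C; actives lower the ATP signal meaning cytotoxicity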
Outline: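 HCT-116 p53-bla cells (4000/well) rested 5 h at 37C, then received compounds in DMSO (217-fold dilution) for 16 h at 37C, 5% CO2. After the CCF4 read, CellTiter-Glo was added; ATP luminescence was read after 30 min at room temperature.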

[12] = target: Cellular tumor antigen p53 (Homo sapiens) (UniProt P04637); assay: TOX21_p53_BLA_p2_ratio: Tox21 HCT-116 p53 Agonism Beta-lactamase Assay, Ratio, Phase 2 (AID 2283592)
Chain of Cellular tumor antigen p53 (Homo sapiens) (P04637 whole entry, looked up): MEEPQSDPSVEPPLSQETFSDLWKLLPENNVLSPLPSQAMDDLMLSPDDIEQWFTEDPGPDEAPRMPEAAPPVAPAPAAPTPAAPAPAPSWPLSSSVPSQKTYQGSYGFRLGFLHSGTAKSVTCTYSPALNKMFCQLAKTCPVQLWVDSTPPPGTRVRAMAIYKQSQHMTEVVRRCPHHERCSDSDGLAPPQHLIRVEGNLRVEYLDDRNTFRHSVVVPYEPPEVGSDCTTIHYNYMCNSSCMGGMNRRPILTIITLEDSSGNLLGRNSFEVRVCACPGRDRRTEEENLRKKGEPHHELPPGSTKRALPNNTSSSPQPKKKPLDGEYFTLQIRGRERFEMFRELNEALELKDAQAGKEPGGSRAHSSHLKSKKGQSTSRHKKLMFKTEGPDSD
Outline: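 Gain-of-signal p53 agonism was scored from the beta-lactamase FRET ratio (460/530 nm, 405 nm excitation) in HCT116 cells treated 16 h at 37C, 5% CO2, with DMSO serving as negative control and baseline.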

[13] = TOX21_p53_BLA_p3_viability: Viability Assessment in the Tox21 HCT-116 p53 Agonism Beta-lactamase Assay, Phase 3 (AID 2283593);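 note: cells exposed to compound for 16 h before reading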
Outline: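 HCT-116 cells (4000/well) rested 5 h at 37C, then got DMSO compounds by pin tool (217-fold dilution) for 16 h at 37C, 5% CO2. After the bla read, CellTiter-Glo was added and luminescence read at 30 min, room temperature.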

[14] = target: Cellular tumor antigen p53 (Homo sapiens) (UniProt P04637); assay: TOX21_p53_BLA_p3_ratio: Tox21 HCT-116 p53 Agonism Beta-lactamase Assay, Ratio, Phase 3 (AID 2283596)
Outline: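 HCT116 p53-bla cells (4000/well) given compound in DMSO (217-fold dilution) after 5 h, incubated 16 h at 37C. CCF4-AM substrate 2 h at room temperature; 460/530 nm emission ratio, gain fitted against DMSO.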

[15] = TOX21_p53_BLA_p4_viability: Viability Assessment in the Tox21 HCT-116 p53 Agonism Beta-lactamase Assay, Phase 4 (AID 2283597);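 note: hits lower the luminescence signal meaning cytotoxicity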
Outline: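 Following a 16 h exposure at 37C, the treated HCT116 wells were first read for the FRET ratio. They were then lysed with CellTiter-Glo, and ATP luminescence was recorded after 30 min at room temperature.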

[16] = target: Cellular tumor antigen p53 (Homo sapiens) (UniProt P04637); assay: TOX21_p53_BLA_p5_ratio: Tox21 HCT-116 p53 Agonism Beta-lactamase Assay, Ratio, Phase 5 (AID 2283599)
Outline: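 HCT-116 cells carrying a p53-inducible beta-lactamase reporter were seeded at 4000 cells/well and dosed after 5 h with compound in DMSO (217-fold dilution). After 16 h at 37C, CCF4-AM substrate was added for 2 h, and the 460/530 nm emission ratio was scored as gain-of-signal versus DMSO.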

[17] = TOX21_p53_BLA_p5_viability: Viability Assessment in the Tox21 HCT-116 p53 Agonism Beta-lactamase Assay, Phase 5 (AID 2283600)
Outline: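 After the 460/530 nm beta-lactamase measurement, the wells received an ATP-detection luciferase reagent; signal was read 30 min later at RT. Compound treatment lasted 16 h on cells pre-incubated 5 h post-seeding.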

[18] = target: Cellular tumor antigen p53 (Homo sapiens) (UniProt P04637); assay: TOX21_p53_BLA_p4_ratio: Tox21 HCT-116 p53 Agonism Beta-lactamase Assay, Ratio, Phase 4 (AID 2283601)
Outline: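 HCT116 cells carrying an inducible beta-lactamase reporter were plated at 4000 cells/well, rested 5 h, then exposed to compounds in DMSO (217-fold dilution) for 16 h at 37C. CCF4-AM substrate was loaded 2 h at room temperature; 460/530 nm emission ratio scored gain-of-signal versus DMSO.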

[19] = Tanguay_ZF_120hpf_MORT_legacy: (Legacy) Oregon State University Tanguay Lab 120 Hour Post-fertilization zebrafish Assay for Mortality (AID 2283633);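 for AC50: fitted as increase in binary mortality versus DMSO negative control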
Outline: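 Static waterborne exposure from 6 to 120 hpf at 28C of single dechorionated wild-type (5D) embryos per well, 0.64% DMSO final. Death recorded present/absent by brightfield at 24 and 120 hpf.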

Measured: AC50

CCCCCCCCOc1ccc(C(=O)c2ccccc2)c(O)c1
active: [6] 20.4 µM
inactive: all other assays above

Cc1cn([C@H]2C[C@H](N=[N+]=[N-])[C@@H](CO)O2)c(=O)[nH]c1=O
inactive: all assays above

O=C(O)Cc1cc(I)c(Oc2ccc(O)c(I)c2)c(I)c1
active: [1] 85.3 µM | [2] 79.5 µM | [4] 81.7 µM | [5] 79.6 µM | [6] 95.7 µM | [7] 77.9 µM | [8] 75 µM | [11] 2.06 µM and 5.75 µM | [12] 899 nM and 4.4 µM | [14] 1.64 µM and 8.48 µM | [15] 19 µM and 5.82 µM | [16] 1.95 µM and 16.7 µM | [17] 21.8 µM | [18] 3.33 µM and 5.61 µM
inactive: TIMP1, TIMP1 (gene 7076) | [3] | [9] | [10] | [17] | [19]

O=CCCCC=O
active: [14] 69.9 µM and 37 µM
not listed: [13]
inactive: all other assays above

COc1cc(C(=O)NC2CCN(C)CC2)ccc1Nc1ncc2c(n1)N(C1CCCC1)CC(F)(F)C(=O)N2C
inactive: [1] | [10]
active: [2] 3.64 µM | TIMP1, TIMP1 (gene 7076) 11.9 µM | [3] 4.65 µM | [4] 0.923 µM | [5] 8 µM | [6] 21 µM | [7] 8.85 µM | [8] 10.8 µM | [9] 16.5 µM | [11] 47.4 µM | [12] 3.93 nM | [14] 70.1 µM | [15] 42.9 µM | [16] 3.96 nM | [17] 68.8 µM | [19] 24.4 µM

Cc1cc(F)ccc1-c1cc(N2CC[C@@H](O)[C@H]2CO)ncc1N(C)C(=O)C(C)(C)c1cc(C(F)(F)F)cc(C(F)(F)F)c1
inactive: TIMP1, TIMP1 (gene 7076) | [3] | [7] | [8] | [19]
active: [1] 23.6 µM | [2] 19.3 µM | [4] 20.6 µM | [5] 19.9 µM | [6] 23 µM | [9] 30.9 µM | [10] 23.3 µM | [11] 11 µM | [12] 21800 nM | [14] 45.3 µM | [15] 27.3 µM | [16] 36000 nM | [17] 23.7 µM
